# Source: PubChem BioAssay (NCATS)
# Records with an inconclusive call do not appear. Entries that show only a call come without a potency. Calls of active or inactive are those of the source. The call rests on the fitted dose curve; in most records, active means well fitted inhibition curve with a large enough effect; inconclusive means small, poorly fitted or top-dose-only effect; inactive means flat fitted curve, though single readings scatter.
# Legend:
# [1] = molecular target: Calcium and integrin-binding protein 1 (Homo sapiens) (UniProt Q99828); assay: Primary qHTS for Identification of Calcium Integrin Binding Protein 1 (CIB1) Competitor (AID 1508620);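 further: GST tagged CIB1 binding a fluorescein labelled alphaIIb integrin peptide tracer; top concentration of the series differs between compounds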
# Chain of Calcium and integrin-binding protein 1 (Homo sapiens) (Q99828 whole entry, looked up): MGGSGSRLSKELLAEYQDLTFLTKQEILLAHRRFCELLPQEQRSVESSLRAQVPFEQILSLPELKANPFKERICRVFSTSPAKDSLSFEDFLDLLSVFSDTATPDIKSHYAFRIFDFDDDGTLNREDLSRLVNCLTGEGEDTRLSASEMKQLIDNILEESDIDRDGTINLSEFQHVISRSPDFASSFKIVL
# In short: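 Fluorescence polarization competition: GST-tagged CIB1 (1 uM final) preincubated with compound 15 min at room temperature, then FITC-labelled alphaIIb peptide (100 nM final) added. After 15 min at room temperature, polarization read at Ex 480/Em 540.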
# [2] = Primary qHTS for inhibitors of nuclear receptor binding SET domain protein 2 (NSD2) in an isogenic RCH-ACV NSD2 p.E1099K mutant (9B) (AID 1645876); further: nearly all actives have a fitted effect of over 70% in size
Structure (SMILES),Potency [1],Potency [2]
CCC(O)C(C)C1CCC(C(C)C(=O)O)O1 (stereo unspecified),inactive,inactive
C[C@H]1C(=O)N2c3ccccc3[C@@]3(O)C[C@@H]4C(=O)N[C@](C)(c5nc6ccccc6c(=O)n54)N1[C@@H]23,inactive,inactive
C=C1C(OC(C)=O)CCC2(C)CC3(OC)OC(=O)C(C)=C3CC12 (stereo unspecified),inactive,inactive
C[C@@H]1CCC2C(C)(C)[C@H](O)CC[C@]2(C)[C@@]12Cc1c(O)cc3c(c1O2)CNC3=O (stereo partly specified),inactive,inactive
CC1=C(/C=C/C(C)=C\C=C\C(C)=C/C(=O)O)C(C)(C)CCC1,inactive,inactive
C[C@@H]1CCC/C=C/[C@H]2CC(=O)C[C@@H]2[C@@H](O)/C=C/C(=O)O1,inactive,inactive
COc1ccc(/C=C\C(=O)O)c(O[C@@H]2O[C@H](CO)[C@@H](O)[C@H](O)[C@H]2O)c1,inactive,inactive
CC1(C)CCC[C@]2(C)[C@H]3CC(=O)O[C@]3(C)CC[C@@H]12,inactive,inactive
